Bioassay records from PubChem.
This is a sample that favours compounds with a hit; in the whole collection about 4.6% have one here.
hcDAF-12 act = H. contortus DAF-12 nuclear receptor activators, primary screen, cell-based, luminescence, HEK293, lit1-tk-luc reporter | activation, % at 6.8 µM | 370,000 compounds, 1.4% hits | HEK293 hcDAF-12 lit1-tk-luc reporter; 0% DMSO, 100% Δ7-dafachronic acid;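 active = activation above the mean of all tested compounds plus 3 SD, cut at about 5.5% in these data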;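 note: 100% = response to 3 µM Δ7-dafachronic acid high control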
Wee1 degr inh = Wee1 degradation inhibitors, primary screen, cell-based, HeLa, Wee1K328M-luciferase, luminescence; Wee1-like protein kinase (Homo sapiens), P30291; HeLa Luc-Wee1K328M stability; 100% = proteasome inhibitor MG132 effect; reporter increase, % at 5 µM; 220,000 compounds, 1.2% hits;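 active = activation above the mean of all tested compounds plus 3 SD, set per screening run, cut at about 8.8% in these data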;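 note: cells exposed to compound for 20 h before luminescence read; 0% = DMSO alone and 100% = MG132 at 30 µM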
Target sequence (P30291 whole entry K328M): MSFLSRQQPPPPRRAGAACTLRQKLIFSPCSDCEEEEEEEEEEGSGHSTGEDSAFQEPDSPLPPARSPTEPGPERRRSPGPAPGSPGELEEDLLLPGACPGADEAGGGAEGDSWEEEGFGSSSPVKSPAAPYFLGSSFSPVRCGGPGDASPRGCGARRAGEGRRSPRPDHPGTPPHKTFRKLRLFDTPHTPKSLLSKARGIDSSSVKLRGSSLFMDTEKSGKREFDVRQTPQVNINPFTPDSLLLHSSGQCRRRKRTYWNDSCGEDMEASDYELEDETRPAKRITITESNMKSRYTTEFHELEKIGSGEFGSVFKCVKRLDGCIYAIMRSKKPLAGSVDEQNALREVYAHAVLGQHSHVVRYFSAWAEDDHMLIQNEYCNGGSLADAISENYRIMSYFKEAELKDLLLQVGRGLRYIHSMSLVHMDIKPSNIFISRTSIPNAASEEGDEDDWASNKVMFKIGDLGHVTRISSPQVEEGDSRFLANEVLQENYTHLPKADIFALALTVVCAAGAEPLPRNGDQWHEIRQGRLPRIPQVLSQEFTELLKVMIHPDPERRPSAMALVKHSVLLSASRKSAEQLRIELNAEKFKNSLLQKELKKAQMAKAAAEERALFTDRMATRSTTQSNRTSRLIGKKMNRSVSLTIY
ssDAF-12 act = S. stercoralis DAF-12 nuclear receptor activators, primary screen, cell-based, luminescence, HEK293, GRIP1 co-expression, lit1-tk-luc; Nuclear hormone receptor DAF-12 (Strongyloides stercoralis); HEK293 ssDAF-12/GRIP1 lit1-tk-luc reporter; % of 3 µM dafachronic acid response; activation, % at 6.8 µM; 370,000 compounds, 1% hits;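 active = activation above the mean over all tested compounds plus 3 SD, cut at about 0.9% in these data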;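 note: 0% = DMSO-only wells and 100% = 3 µM delta7-dafachronic acid wells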
hgDAF-12 ag = H. glycines DAF-12 receptor agonists, primary screen, cell-based, luminescence, HEK293, GAL4 fusion, UAS-luciferase; Nuclear hormone receptor DAF-12 (Heterodera glycines), GAL4 fusion; HEK293 GAL4-hgDAF12 UAS-luciferase reporter, agonist luminescence; normalized to butyrate control; activation, % at 6.8 µM; 370,000 compounds, 1.8% hits;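 active = activation above a cutoff set at the mean of all screened compounds plus 3 SD, cut at about 10% in these data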;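 note: 0% = DMSO wells and 100% = sodium butyrate wells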
DAX1 inh-1 = DAX1 (NR0B1) inhibitors on StAR promoter, primary screen, cell-based, luminescence, SF-1 (NR5A1), full-length DAX-1; 370,000 compounds, 1.1% hits; inhibition, % at 6.8 µM; HEK293T StAR-luciferase reporter, SF-1/DAX-1 repression relief;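 active = inhibition above the mean over all tested compounds plus 3 SD, cut at about 3.6% in these data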;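 note: 0% = DAX-1 cells with DMSO and 100% = cells lacking DAX-1 with DMSO; higher inhibition means more luminescence from relief of DAX-1 repression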
DAX1 inh-2 = DAX1 (NR0B1) inhibitors, primary screen, cell-based, HEK293, Gal4-DAX1, luciferase luminescence | AID 504766, 2011 | Nuclear receptor subfamily 0 group B member 1 (Homo sapiens), P51843 | inhibition, % at 6.75 µM | 340,000 compounds, 0.99% hits | HEK293 Gal4-DAX1 luciferase reporter;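 active = inhibition above the mean over all tested compounds plus 3 SD, cut at about 4.2% in these data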;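 note: 0% = DAX1-transfected cells with DMSO and 100% = empty-vector control cells with DMSO; inhibition shows as a rise in luminescence from relieved DAX1 repression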
LXRb hcDAF ctr = LXR agonists, Gal4 luciferase reporter, confirmation, counter-screen for hcDAF-12 agonist project, cell-based, luminescence, HEK293, H. contortus campaign. shares compounds with hcDAF-12 act. HEK293 Gal4-LXR tk-luc reporter, 24 h; normalized: DMSO 0%, positive control 100%. activation, % at 6.8 µM. 3,400 tested, under 10 active. AID 743027, 2013;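 active = mean percent activation of the reporter above a cutoff set as the average over tested compounds plus their standard deviation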
hcDAF12 conf = H. contortus DAF-12 receptor agonists, confirmation, cell-based, luminescence, HEK293, lit1-tk-luc, triplicate | shares compounds with hcDAF-12 act | HEK293 hcDAF-12 lit1-tk-luc reporter; % of Δ7-dafachronic acid response | activation, % at 6.8 µM | 3,400 compounds, 61% hits | AID 743032, 2013;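 active = mean activation across triplicate tests above the threshold derived from the earlier primary screen, cut at about 5.5% in these data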;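 note: 0% = DMSO only wells and 100% = 3 µM Δ7-dafachronic acid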
Numbers without * were called inactive; nt = no result shown.

SMILES | hcDAF-12 act | Wee1 degr inh | ssDAF-12 act | hgDAF-12 ag | DAX1 inh-1 | DAX1 inh-2 | LXRb hcDAF ctr | hcDAF12 conf
CC(=O)c1ccc(OCc2cc(C(=O)N3CCN4CCCC4C3)no2)cc1 (centres undefined) | -0.5 | nt | -1.0 | -3.6 | -1.0 | -0.4 | nt | nt
COc1ccc(-n2nnnc2SCc2nc3ccccc3s2)cc1 | 8.1* | 1.9 | 1.1* | 9.4 | 1.2 | 1.4 | 1.0 | 11.2*
CN(CC(=O)NCC1CCCO1)S(=O)(=O)c1ccc2ccccc2c1 (centres undefined) | 0.1 | nt | -0.7 | -0.3 | 0.7 | 1.7 | nt | nt
Cc1cc(S(=O)(=O)N2CCCOC2CNC(=O)C(=O)NCCCN2CCOCC2)ccc1F (centres undefined) | 2.5 | nt | -0.1 | -3.1 | -1.1 | 0.1 | nt | nt
Cc1cc(NC(=O)CSc2nc(C(C)C)nc3ccccc23)no1 | -2.0 | -0.5 | -1.1 | -2.8 | -1.0 | -0.9 | nt | nt
FC(F)(F)c1ccccc1NC(=S)Nc1ccccc1 | 0.7 | nt | -0.3 | -0.9 | -0.3 | 0.6 | nt | nt
Cc1ccc(NC(=S)Nc2ccccn2)cc1C | 8.6* | 6.0 | 1.8* | 12.8* | 1.0 | nt | 0.7 | 10.8*
O=C1CN(C(=O)COC(=O)c2c(F)cccc2Cl)c2ccccc2N1 | 3.3 | nt | -0.6 | -0.8 | 1.2 | 0.7 | nt | nt
O=C(Nc1ccc(F)cc1)c1ccccc1 | -0.8 | -3.9 | -1.1 | 4.3 | 1.5 | 1.3 | nt | nt
COc1ccccc1NC(=O)/C=C\C(=O)O | 7.3* | 3.8 | 0.1 | 0.1 | -0.4 | -0.8 | -0.1 | -0.4
CCc1nnc(NC(=O)CN2C(=O)N(C)C3(CCCCC3)C2=O)s1 | -1.2 | nt | -1.4 | 1.7 | 0.8 | 0.4 | nt | nt
O=C(O)Cc1ccc2ccc3ccccc3c2c1 | 8.5* | nt | -0.3 | 1.4 | 0.2 | nt | 0.0 | 4.9
CCC(=O)C1CCCN(C(=O)c2cccc(OC3CCN(S(C)(=O)=O)CC3)c2)C1 (centres undefined) | nt | nt | nt | nt | nt | -0.1 | nt | nt
O=C(Cn1cncn1)NCc1cccc(C(F)(F)F)c1 | -1.4 | 2.7 | -2.0 | 1.8 | 0.4 | 0.9 | nt | nt
Cc1cc(C)c2oc(-c3ccc(C)c(NC(=S)NC(=O)c4cccs4)c3)nc2c1 | 7.7* | 2.3 | 0.7 | 6.9 | 0.2 | 3.5 | -0.2 | 4.0
COc1ccc2c(c1)[nH]c1c(=O)n(N)cnc12 | 9.7* | 2.2 | 0.8 | 0.8 | 0.8 | 5.7* | -0.1 | 6.4*
COc1cc2cc(c1Cl)N(C)C(=O)CC(OC(=O)C(C)N(C)C(C)=O)C1(C)OC1C(C)C1CC(O)(NC(=O)O1)C(OC)C=CC=C(C)C2 (centres undefined) | 0.7 | nt | -0.1 | -7.0 | 3.2 | -0.7 | nt | nt
Oc1ccccc1-c1ccn[nH]1 | 0.8 | nt | -1.6 | 0.8 | 0.2 | -0.2 | nt | nt
COc1ccccc1-c1cc2nc(-c3ccccc3)cc(N3CCN(C(=O)c4ccoc4)CC3)n2n1 | -4.1 | nt | -1.1 | -9.9 | -4.0 | -4.1 | nt | nt
c1ccc2oc(SCc3nc4ccccc4s3)nc2c1 | 10.1* | 1.4 | 1.9* | 7.9 | 1.6 | 4.4* | 0.8 | 11.0*
